# Screens as filed in PubChem BioAssay.
# Only some compounds are listed: those with a hit (about 4.3% of all), similar ones and a draw of the others.
# GLP-1R inv ag: acts as inverse agonist at human GLP-1 receptor; Potency, µM (series often up to 38.3 µM), without a hit: top-dose activity change, negative = inhibition, usual class: inhibitors; HEK293 GLP-1R CRE-luciferase, luminescence, 24 h; GLP-1R form is constitutively active; 1.6% of 410,000 active; also: potency is read from the fitted curve at half-maximal effect; % is scaled to controls: 0 for no effect and ±100 for the full control effect; nearly all actives have a fitted effect of over 55% in size
#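 Luminescence readout: a drop in cAMP-driven luciferase signal flags inverse agonism at a constitutively active GLP-1R stably expressed in HEK293. Compound exposure lasted 24 hr at 37 deg C, 5% CO2.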
# DRD3 antagonist: antagonists of human D3 dopamine receptor; P35462; D3R cells, DiscoveRx beta-arrestin luminescence, antagonist mode; hits give low values; max response, negative = inhibition, %; 2.5% of 360,000 active; AID 652054; in the data active = max response below about -50%; inconclusive = no clear call, values can overlap the other calls; also: % is scaled to controls: 0 for no effect and ±100 for the full control effect
# Target sequence (P35462 whole entry, looked up): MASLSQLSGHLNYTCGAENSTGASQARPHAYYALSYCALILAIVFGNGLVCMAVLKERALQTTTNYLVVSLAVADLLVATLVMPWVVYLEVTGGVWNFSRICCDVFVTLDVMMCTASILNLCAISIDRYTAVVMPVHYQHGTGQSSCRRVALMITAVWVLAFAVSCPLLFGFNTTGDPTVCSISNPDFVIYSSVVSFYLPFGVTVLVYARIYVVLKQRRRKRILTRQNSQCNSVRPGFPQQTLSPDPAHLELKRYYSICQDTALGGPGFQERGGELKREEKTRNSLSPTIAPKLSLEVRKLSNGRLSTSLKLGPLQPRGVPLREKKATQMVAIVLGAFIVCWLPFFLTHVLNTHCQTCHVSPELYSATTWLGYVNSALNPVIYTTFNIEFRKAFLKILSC
#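 Cells plated overnight at 1500 cells/well, then exposed to library compounds with dopamine controls for 90 minutes at 37 degrees C. DiscoveRx reagent added for 30–60 minutes at room temperature; luminescence read, quantitative HTS format.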
# GLP-1R agonist: activates the human GLP-1 receptor; P43220; HEK293 GLP-1R CRE-luciferase, luminescence, 4-6 h; cells express a hypersensitive GLP-1R form; Potency, µM (top dose mostly 45.6 µM), for inactives: at the highest dose activation, most hits filed as activators; 0.007% of 380,000 active; AID 624172; also: potency is read from the fitted curve at half-maximal effect; % of control where 0% means no effect
# DRD3 agonist: agonists of human D3 dopamine receptor | D3R DiscoveRx beta-arrestin cells, luminescence, 90 min | max activation, % | 0.58% of 410,000 active | AID 652048; in the data active = max activation above about 30%; also: 0% is about no effect
#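 Agonist-mode cell screen: cells plated at 1500/well and incubated overnight at 37 °C, then exposed to library compounds for 90 min at 37 °C. Detection reagent was added for 30–60 min at room temperature, and luminescence was read.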
# Starred values were filed as active, the others as inactive; u = inconclusive; x = no result shown; [ ] = another dose, or the depositor's remark. Unless noted, calls follow the shape of the dose curve; as a rule, active = well fitted curve in the direction sought with a large enough effect; inconclusive = small, poorly fitted or top-dose-only effect, or another doubt; inactive = no such curve, though single readings can be large; an effect the other way counts as inactive or inconclusive.
SMILES,GLP-1R inv ag,DRD3 antagonist,GLP-1R agonist,DRD3 agonist
CCCCNC(=O)c1ccc2c(c1)ncn2-c1cc(OC)ccc1OC,21%,x,x,-6
C(=C\c1ccccc1)/CN1CCN(C(c2cc3ccccc3o2)c2nnnn2-c2ccc3c(c2)OCCO3)CC1 (configuration not stated),u,-89*,2%,-21
Cc1cccc(C)c1NC(=O)CSc1n[nH]c(=O)n1C1CC1,-16%,0,11%,0
CCCCCCCCOc1ccccc1C(=O)Nc1ccc(C(=O)OCC[N+](C)(CC)CC)cc1,x,x,21%,-7
COc1ccc(NC(=O)c2cc(S(=O)(=O)N3CCCCC3)cn2C)cc1Cl,3%,x,-1%,49*
CCOC(=O)CCc1c(C)nc(SCCCn2c(=O)[nH]c3ccccc32)c(C#N)c1C,0%,4,14%,13
C[N+](C)(C)C(Cc1ccccc1)C(=O)[O-] (configuration not stated),1%,-15,-4%,6
Cc1c(Br)cc(C(=O)OC2CCN(C)CC2)c(C)c1C,0%,-88*,8%,-21
Cc1c(Cl)cccc1NC(=O)CN1CCC(C(O)(c2ccccc2)c2ccccc2)CC1,u,-62*,-8%,-64
O=C(Cn1ncc(Cl)c(Cl)c1=O)c1ccc(Cl)cc1,-82%,-55*,-17%,-7
O=C(O)C1CC(=O)N(Cc2ccc3c(c2)OCO3)C1 (configuration not stated),11%,-106*,1%,-14
CCc1nn(CC(=O)NCCc2ccc(OC)c(OC)c2)c(=O)c2cc3occc3n12,4%,x,x,-13
FC(F)(F)c1cccc(N2CCN(C(=S)NC3CCCC3)CC2)c1,7.9µM*,0,-2%,-14
Cc1ccc(C)n1-c1nnc(N2CCCC(C(=O)Nc3ccccc3Br)C2)s1 (configuration not stated),-28%,x,x,2
COc1ccc(CN2CCCC(CO)(Cc3ccc(F)cc3)C2)c(OC)c1OC (configuration not stated),u,8,3%,-13
Cc1oc2cc3oc(=O)c(CCC(=O)N(C)CC(=O)O)c(C)c3cc2c1C,13%,-67*,4%,3
COC(=O)c1ccc(C2C(C(C)=O)=C(C)Nc3ncnn32)cc1 (configuration not stated),42%,-74*,-5%,-3
O=C(O)CCSc1nc2ccccc2s1,2%,-72*,3%,4
Cc1ccc(S(=O)(=O)Cn2nnnc2C(C(C)C)N2CCN(C(=O)c3ccco3)CC2)cc1 (configuration not stated),-30%,-56*,0%,-3
CCN(c1cccc(C)c1)S(=O)(=O)c1ccc2[nH]cc(C(=O)NCCCOC)c(=O)c2c1,-15%,x,0%,2
COc1ccc(Cl)cc1Nc1ncnc2c1nc1n2CCCC1,-19%,x,x,3
COc1ccc(F)c(CN2CCN(CCc3ccccc3)C(CCO)C2)c1 (configuration not stated),-46%,u,1%,-9
O=C(N[C@H]1CCC(=O)N([C@H](CSc2ccc(Br)cc2)Cc2ccccc2)CC1)OCc1ccccc1,4µM*,-16,10%,-12
COc1ccc(-c2nnc(SCC(=O)N3CCC(Cc4ccccc4)CC3)o2)cc1OC,6%,49,-8%,38*
CCN(c1ccccc1)S(=O)(=O)c1ccc(NC(=S)NC(=O)c2cccs2)cc1,u,-74*,-6%,-11
SMILES,GLP-1R inv ag,DRD3 antagonist,GLP-1R agonist,DRD3 agonist
CSc1ccc(CN2CCC(C)(Oc3ccc4ccccc4c3)C2)cc1 (configuration not stated),u,u,-4%,-14
O=C(c1ccc(Cn2c(=O)[nH]c3ccccc3c2=O)cc1)N1CCN(c2ccc(F)cc2)CC1,u,14,4%,5
COc1ccc(S(=O)(=O)N(CC(=O)Nc2cccc(C(F)(F)F)c2)c2ccc(C)cc2)cc1,10µM*,x,-4%,-15
COc1cc(NS(=O)(=O)c2cccc3nsnc23)cc(OC)c1,0%,-64*,6%,3
COC(=O)[C@]1(Cc2ccccc2)N[C@H](CN(C)C(C)=O)[C@@H]2C(=O)N(Cc3ccccc3)C(=O)[C@@H]21,3%,-53*,-5%,-33
CCOC(=O)[C@H]1[C@H]2COc3ccc(OC)cc3[C@@H]2N2C(=O)CN(CCc3c[nH]c4ccccc34)C(=O)[C@@]12C,-2%,-3,20%,58*
N#Cc1cccnc1N1CCN(C(=O)c2ccc3c(c2)S(=O)(=O)c2ccccc2C3=O)CC1,13%,-1,3%,-6
CC(=O)N1CCc2cc(S(=O)(=O)NCCN3CCC(C)CC3)ccc21,2%,-58*,1%,2
CC1(C(=O)Nc2ccc3c(c2)OCCO3)CCN1C(=O)C1(c2ccc(Cl)cc2)CCC1 (configuration not stated),u,22,-3%,73*
CCN(CC)CCCNC(=O)c1ccc(Cn2c(SCc3ccccc3)nc3cccnc32)cc1,u,x,x,-25
COc1ccc(CNC(=O)c2cc3c(s2)-c2c(C)cccc2OC3)cc1,-11%,x,x,-10
COC(=O)CCCCCn1c(-c2ccccc2)cn2c3c(=O)n(C)c(=O)n(C)c3nc12,22%,x,0%,-12
Cc1nn(-c2ccccc2)c(Cl)c1C1C(C#N)=C(N)OC2=C1C(=O)CC(C)(C)C2 (configuration not stated),u,4,2%,3
Cc1ccc(NC(=O)CN2CCN(c3ccccn3)CC2)cc1S(=O)(=O)N(C)C,-8%[0.307 µM],70,-3%,62*
CSc1cccc(NC(=O)c2ccc3c(c2)CCCN3S(C)(=O)=O)c1,-26%,x,x,-12
CC(C)c1ccc(C(C)NC(=O)C2CCCC2)cc1 (configuration not stated),-28%,-4,-4%,31*
O=C(NCc1ccc(Cl)cc1)C1CCN(S(=O)(=O)c2ccc3c(c2)CCCN3C(=O)C2CCC2)CC1,u,x,x,0
CC(C)C#Cc1ccc2c(c1)O[C@@H](CN(C)C(=O)c1cnccn1)[C@@H](C)CN([C@@H](C)CO)S2(=O)=O,16%,-16,4%,1
CC1CCN(Cc2cc(=O)oc3cc4c(cc23)CCCC4)CC1,5%,-98*,-4%,-18
Cn1c(NCc2cccc(Br)c2)nc2ccccc21,u,-58*,1%,-13
O=C(CN1CCN(S(=O)(=O)c2ccc(Br)cc2)CC1)N/N=C/c1ccc(Cl)c([N+](=O)[O-])c1,u,-70*,8%,-9
Cc1[nH]n(-c2ccccc2)c(=O)c1/C=N/n1c(C)nc2ccccc2c1=O,5%,-52*,-3%,4
COc1ccc2c(c1)C=C(CN1CCN(Cc3ccccc3C)C(CCO)C1)CO2 (configuration not stated),u,u,6%,-24
C=CCOC(=O)C1=C[C@@H](c2ccc(C(F)(F)F)cc2)[C@H](CCCO)[C@@H](OCC)O1,6.3µM*,-4,13%,9
CCc1cccc(NC(=O)c2c(C)oc3nc(C)nc(N4CCCC4)c23)c1,4%,x,x,7
O=C1CSC2(CCN(CCCN3c4ccccc4Sc4ccc(Cl)cc43)CC2)N1,x,x,-3%,-4
COc1ccc(C)cc1NS(=O)(=O)c1ccc2c(c1)[C@H]1C=CC[C@H]1[C@@H](c1cccc(Cl)c1)N2,u,x,x,8
CCOC(=O)CSc1nnc(CNc2ccc(Cl)cc2)n1-c1ccccc1,-2%,-11,0%,-4
C=C(C)Cn1c(SCC(=O)c2ccccc2)nc2sc3c(c2c1=O)CCCC3,u,x,x,1
CCOc1ccc2nc(N(CCCN(C)C)C(=O)c3ccc4c(c3)CCCC4)sc2c1,u,-84*,2%,-23
